# According to the supplement of paper PMC10037445:
# In all, about 2,900 compounds were measured (“NF-kB SEAP reporter activity, fold change vs agonist alone”: median about 0.99, highest 2% from about 2.6 on). The entries come from a sample that favours the highest values as a whole.
# Assays:
# RAW-Dual [1] = experiment: NF-kB SEAP reporter activity, fold change vs agonist alone; cytotoxicity flag (confluency mask): not cytotoxic; higher = enhanced NF-kB activity
# In short: (§1)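 Cytotoxic wells were those whose IncuCyte confluency was below 70% of agonist controls in both mask sets. The cells were RAW-Dual macrophages at 50,000 cells/well in DMEM on 384-well plates, dosed with 50 nL of library stock by pin tool, stimulated with a PRR agonist 1 h later, and kept at 37 °C, 5% CO2 for 20 hours. IRF and NF-κB reporter activity, as fold change over agonist-alone wells, came from supernatant read by QuantiLuc luminescence and QuantiBlue absorbance, respectively.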
# RAW-Dual [2] = experiment: NF-kB SEAP reporter activity, fold change vs agonist alone; higher = enhanced NF-kB activity
# In short: as §1
# RAW-Dual [3] = experiment: NF-kB SEAP reporter activity, fold change vs agonist alone; cytotoxicity flag (confluency mask): cytotoxic (confluency <70% of control); higher = enhanced NF-kB activity
# In short: as §1
# [4] = agonist: ODN 1826 (TLR9) 0.5 ug/mL
# [5] = agonist: Pam2CSK4 (TLR2/6) 0.1 ug/mL
# [6] = agonist: Pam3CSK4 (TLR2/1) 0.1 ug/mL
# [7] = library stock concentration (final ~1000-fold dilution): 10 mM, cytotoxicity flag (confluency mask): not cytotoxic, agonist: Imiquimod (TLR7) […]
# [8] = library stock concentration (final ~1000-fold dilution): 10 mM, cytotoxicity flag (confluency mask): not cytotoxic, agonist: MPLA (TLR4) […]
smiles,measurement,setting,value
CC1CC(=O)c2c(ccc3c2C(=O)c2cccc(O)c2C3=O)C1 (configuration not stated) (library stock concentration (final ~1000-fold dilution): 10 mM),NF-kB SEAP reporter activity,RAW-Dual [1]; agonist: LPS (TLR4) 0.1 ug/mL,1.64
same,NF-kB SEAP reporter activity,RAW-Dual [1]; [4],1.14
same,NF-kB SEAP reporter activity,RAW-Dual [1]; [5],1.09
same,NF-kB SEAP reporter activity,RAW-Dual [1]; [6],0.991
CC1CC(=O)c2c(ccc3c2C(=O)c2cccc(O)c2C3=O)C1 (configuration not stated),NF-kB SEAP reporter activity,RAW-Dual [2]; [7],1.02
same,NF-kB SEAP reporter activity,RAW-Dual [2]; [8],1.26
CC(NC(=O)C(NC(=O)OCc1ccccc1)C(C)C)C(=O)NC(CC(=O)O)C(=O)CF (configuration not stated) (library stock concentration (final ~1000-fold dilution): 10 mM),NF-kB SEAP reporter activity,RAW-Dual [1]; agonist: LPS (TLR4) 0.1 ug/mL,1.23
same,NF-kB SEAP reporter activity,RAW-Dual [1]; [4],0.939
same,NF-kB SEAP reporter activity,RAW-Dual [1]; [5],0.948
same,NF-kB SEAP reporter activity,RAW-Dual [1]; [6],1.03
CC(NC(=O)C(NC(=O)OCc1ccccc1)C(C)C)C(=O)NC(CC(=O)O)C(=O)CF (configuration not stated),NF-kB SEAP reporter activity,RAW-Dual [2]; [7],0.964
same,NF-kB SEAP reporter activity,RAW-Dual [2]; [8],0.934
CCCC1CC(C(=O)NC(C(C)Cl)C2OC(SC)C(O)C(O)C2O)N(C)C1.Cl.O (configuration not stated) (library stock concentration (final ~1000-fold dilution): 10 mM),NF-kB SEAP reporter activity,RAW-Dual [1]; agonist: LPS (TLR4) 0.1 ug/mL,1.29
same,NF-kB SEAP reporter activity,RAW-Dual [1]; [4],0.918
same,NF-kB SEAP reporter activity,RAW-Dual [1]; [5],0.831
same,NF-kB SEAP reporter activity,RAW-Dual [1]; [6],0.973
CCCC1CC(C(=O)NC(C(C)Cl)C2OC(SC)C(O)C(O)C2O)N(C)C1.Cl.O (configuration not stated),NF-kB SEAP reporter activity,RAW-Dual [2]; [8],1.07
O=C(Nc1cccc(Br)c1)c1cccc(S(=O)(=O)N2CCCCCC2)c1 (library stock concentration (final ~1000-fold dilution): 10 mM),NF-kB SEAP reporter activity,RAW-Dual [1]; agonist: LPS (TLR4) 0.1 ug/mL,0.803
same,NF-kB SEAP reporter activity,RAW-Dual [1]; [4],1.79
same,NF-kB SEAP reporter activity,RAW-Dual [1]; [5],1.02
same,NF-kB SEAP reporter activity,RAW-Dual [1]; [6],0.939
O=C(Nc1cccc(Br)c1)c1cccc(S(=O)(=O)N2CCCCCC2)c1,NF-kB SEAP reporter activity,RAW-Dual [2]; [7],1.56
same,NF-kB SEAP reporter activity,RAW-Dual [2]; [8],1.26
C/C(=N\NC(=O)c1cccc(S(=O)(=O)N2CCOCC2)c1)c1cc(Cl)ccc1O,NF-kB SEAP reporter activity,RAW-Dual [2]; [7],1.53
same,NF-kB SEAP reporter activity,RAW-Dual [2]; [8],1.65
C/C(=N\NC(=O)c1cccc(S(=O)(=O)N2CCOCC2)c1)c1cc(Cl)ccc1O (library stock concentration (final ~1000-fold dilution): 10 mM),NF-kB SEAP reporter activity,RAW-Dual [1]; agonist: LPS (TLR4) 0.1 ug/mL,2.6
same,NF-kB SEAP reporter activity,RAW-Dual [1]; [4],1.9
same,NF-kB SEAP reporter activity,RAW-Dual [1]; [5],1.52
same,NF-kB SEAP reporter activity,RAW-Dual [1]; [6],2.48
O=C(O)CCn1c2c(c3ccccc31)CC(NS(=O)(=O)c1ccc(F)cc1)CC2 (configuration not stated),NF-kB SEAP reporter activity,RAW-Dual [2]; [8],1.07
O=C(O)CCn1c2c(c3ccccc31)CC(NS(=O)(=O)c1ccc(F)cc1)CC2 (configuration not stated) (library stock concentration (final ~1000-fold dilution): 10 mM),NF-kB SEAP reporter activity,RAW-Dual [1]; agonist: LPS (TLR4) 0.1 ug/mL,1.07
same,NF-kB SEAP reporter activity,RAW-Dual [1]; [4],0.99
same,NF-kB SEAP reporter activity,RAW-Dual [1]; [5],1.13
same,NF-kB SEAP reporter activity,RAW-Dual [1]; [6],1.07
COc1ccc(C=Cc2cc(OC)c(OC)c(OC)c2)cc1OP(=O)(O)O (library stock concentration (final ~1000-fold dilution): 10 mM water),NF-kB SEAP reporter activity,RAW-Dual [3]; agonist: LPS (TLR4) 0.1 ug/mL,5.99
same,NF-kB SEAP reporter activity,RAW-Dual [3]; [4],2.48
same,NF-kB SEAP reporter activity,RAW-Dual [3]; [5],2.34
same,NF-kB SEAP reporter activity,RAW-Dual [3]; [6],2.65
COc1ccc(C=Cc2cc(OC)c(OC)c(OC)c2)cc1OP(=O)(O)O,NF-kB SEAP reporter activity,"RAW-Dual [2]; library stock concentration (final ~1000-fold dilution): 10 mM water, cytotoxicity flag (confluency mask): cytotoxic (confluency <70% of control), agonist: Imiquimod (TLR7) […]",1.67
same,NF-kB SEAP reporter activity,"RAW-Dual [2]; library stock concentration (final ~1000-fold dilution): 10 mM water, cytotoxicity flag (confluency mask): cytotoxic (confluency <70% of control), agonist: MPLA (TLR4) […]",2.09
COc1ccc(/C=C/C(=O)O)cc1OC (library stock concentration (final ~1000-fold dilution): 10 mM),NF-kB SEAP reporter activity,RAW-Dual [1]; agonist: LPS (TLR4) 0.1 ug/mL,1.43
same,NF-kB SEAP reporter activity,RAW-Dual [1]; [4],1.15
same,NF-kB SEAP reporter activity,RAW-Dual [1]; [5],1.15
same,NF-kB SEAP reporter activity,RAW-Dual [1]; [6],1.14
COc1cc(/C=C/C(=O)O)ccc1O,NF-kB SEAP reporter activity,RAW-Dual [2]; [7],0.903
same,NF-kB SEAP reporter activity,RAW-Dual [2]; [8],1.09
COc1ccc(C(=O)C=Cc2cc(OC)c(OC)c(OC)c2)cc1OC,NF-kB SEAP reporter activity,"RAW-Dual [2]; library stock concentration (final ~1000-fold dilution): 20 mM, cytotoxicity flag (confluency mask): cytotoxic (confluency <70% of control), agonist: Imiquimod (TLR7) […]",0.192
same,NF-kB SEAP reporter activity,"RAW-Dual [2]; library stock concentration (final ~1000-fold dilution): 20 mM, cytotoxicity flag (confluency mask): cytotoxic (confluency <70% of control), agonist: MPLA (TLR4) […]",0.302
COc1cc(C=CC(=O)CC(=O)C=Cc2ccc(O)c(OC)c2)ccc1O,NF-kB SEAP reporter activity,"RAW-Dual [2]; library stock concentration (final ~1000-fold dilution): 100 mM, cytotoxicity flag (confluency mask): not cytotoxic, agonist: Imiquimod (TLR7) […]",0.155
same,NF-kB SEAP reporter activity,"RAW-Dual [2]; library stock concentration (final ~1000-fold dilution): 100 mM, cytotoxicity flag (confluency mask): not cytotoxic, agonist: MPLA (TLR4) […]",0.257
COc1ccc(C(=O)C=Cc2cc(OC)c(OC)c(OC)c2)cc1OC (library stock concentration (final ~1000-fold dilution): 20 mM),NF-kB SEAP reporter activity,RAW-Dual [3]; agonist: LPS (TLR4) 0.1 ug/mL,0.326
same,NF-kB SEAP reporter activity,RAW-Dual [3]; [4],0.215
same,NF-kB SEAP reporter activity,RAW-Dual [3]; [5],0.0975
same,NF-kB SEAP reporter activity,RAW-Dual [3]; [6],0.176
COc1cc(C=CC(=O)CC(=O)C=Cc2ccc(O)c(OC)c2)ccc1O (library stock concentration (final ~1000-fold dilution): 100 mM),NF-kB SEAP reporter activity,RAW-Dual [1]; agonist: LPS (TLR4) 0.1 ug/mL,0.303
same,NF-kB SEAP reporter activity,RAW-Dual [1]; [4],0.197
same,NF-kB SEAP reporter activity,RAW-Dual [1]; [5],0.13
same,NF-kB SEAP reporter activity,RAW-Dual [1]; [6],0.242
COc1ccc(/C=C\c2cc(OC)c(OC)c(OC)c2)cc1O (library stock concentration (final ~1000-fold dilution): 10 mM),NF-kB SEAP reporter activity,RAW-Dual [1]; agonist: LPS (TLR4) 0.1 ug/mL,4.68
same,NF-kB SEAP reporter activity,RAW-Dual [1]; [4],2.84
same,NF-kB SEAP reporter activity,RAW-Dual [1]; [5],1.69
same,NF-kB SEAP reporter activity,RAW-Dual [1]; [6],2.62
COc1ccc(/C=C\c2cc(OC)c(OC)c(OC)c2)cc1O,NF-kB SEAP reporter activity,RAW-Dual [2]; [7],1.63
same,NF-kB SEAP reporter activity,RAW-Dual [2]; [8],2.07
COc1cc(/C=C/C(=O)O)ccc1O (library stock concentration (final ~1000-fold dilution): 10 mM),NF-kB SEAP reporter activity,RAW-Dual [1]; agonist: LPS (TLR4) 0.1 ug/mL,1.16
same,NF-kB SEAP reporter activity,RAW-Dual [1]; [4],1.12
same,NF-kB SEAP reporter activity,RAW-Dual [1]; [5],1.17
same,NF-kB SEAP reporter activity,RAW-Dual [1]; [6],1.04
COc1ccc(/C=C/C(=O)O)cc1OC,NF-kB SEAP reporter activity,RAW-Dual [2]; [7],0.805
same,NF-kB SEAP reporter activity,RAW-Dual [2]; [8],1.05
CCC(C)C(NC(=O)C(CCCCN)NC(=O)C(CCC(=O)O)NN)C(=O)NC(CCC(N)=O)C(=O)NC(C)C(=O)NC(CCCCN)C(=O)N1CCCC1C(=O)NC(C)C(=O)C(=O)C(CC(C)C)NC(=O)C(CCC(N)=O)NC(=O)C(NC(=O)C(NC(=O)C(CCCNC(=N)N)NC(=O)C(Cc1ccccc1)NC(=O)C(CCCCNNC(Cc1ccccc1)C(=O)NC(CO)C(=O)NC(CCC(=O)O)C(=O)NC(CO)C(=O)NC(C(=O)NC(CC(N)=O)C(=O)NC(C=O)CO)C(C)O)NC(=O)C(Cc1ccccc1)NC(=O)C(CO)NC(=O)C(CCC(=O)O)NC(=O)C(CO)NC(=O)C(NC(=O)C(CC(N)=O)NC(=O)C(N)CO)C(C)O)C(C)C)C(C)O (configuration not stated) (library stock concentration (final ~1000-fold dilution): 10 mM water),NF-kB SEAP reporter activity,RAW-Dual [1]; agonist: LPS (TLR4) 0.1 ug/mL,1.1
same,NF-kB SEAP reporter activity,RAW-Dual [1]; [4],1.16
same,NF-kB SEAP reporter activity,RAW-Dual [1]; [5],1.13
same,NF-kB SEAP reporter activity,RAW-Dual [1]; [6],1.74
CCC(C)C(NC(=O)C(CCCCN)NC(=O)C(CCC(=O)O)NN)C(=O)NC(CCC(N)=O)C(=O)NC(C)C(=O)NC(CCCCN)C(=O)N1CCCC1C(=O)NC(C)C(=O)C(=O)C(CC(C)C)NC(=O)C(CCC(N)=O)NC(=O)C(NC(=O)C(NC(=O)C(CCCNC(=N)N)NC(=O)C(Cc1ccccc1)NC(=O)C(CCCCNNC(Cc1ccccc1)C(=O)NC(CO)C(=O)NC(CCC(=O)O)C(=O)NC(CO)C(=O)NC(C(=O)NC(CC(N)=O)C(=O)NC(C=O)CO)C(C)O)NC(=O)C(Cc1ccccc1)NC(=O)C(CO)NC(=O)C(CCC(=O)O)NC(=O)C(CO)NC(=O)C(NC(=O)C(CC(N)=O)NC(=O)C(N)CO)C(C)O)C(C)C)C(C)O (configuration not stated),NF-kB SEAP reporter activity,"RAW-Dual [2]; library stock concentration (final ~1000-fold dilution): 10 mM water, cytotoxicity flag (confluency mask): not cytotoxic, agonist: Imiquimod (TLR7) […]",0.927
same,NF-kB SEAP reporter activity,"RAW-Dual [2]; library stock concentration (final ~1000-fold dilution): 10 mM water, cytotoxicity flag (confluency mask): not cytotoxic, agonist: MPLA (TLR4) […]",1.03
O=c1cc(-c2ccc(O)cc2)oc2c(C3OC(CO)C(O)C(O)C3O)c(O)cc(O)c12 (configuration not stated),NF-kB SEAP reporter activity,RAW-Dual [2]; [7],0.887
same,NF-kB SEAP reporter activity,RAW-Dual [2]; [8],0.994
O=c1cc(-c2ccc(O)cc2)oc2c(C3OC(CO)C(O)C(O)C3O)c(O)cc(O)c12 (configuration not stated) (library stock concentration (final ~1000-fold dilution): 10 mM),NF-kB SEAP reporter activity,RAW-Dual [1]; agonist: LPS (TLR4) 0.1 ug/mL,0.978
same,NF-kB SEAP reporter activity,RAW-Dual [1]; [4],0.919
same,NF-kB SEAP reporter activity,RAW-Dual [1]; [5],1
same,NF-kB SEAP reporter activity,RAW-Dual [1]; [6],1.31
